# Source: PubChem
# Compounds with a hit are over-represented: about 7.4% of the library has one in this group of screens.
# FLuc modulator: firefly luciferase modulation, counter-screen for miR-21 project; Potency, µM (titrated, usually from 57.5 µM), without a hit: at the top dose activity change, negative = inhibition, hits mostly inhibitors; purified FLuc, Km substrates, luminescence inhibition; actives 6.9% (n = 360,000); AID 588342; P08659;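 further: plate controls were vehicle for no effect and reference inhibitor for full effect; nearly all actives have a fitted effect of over 55% in size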
# Target sequence (P08659 whole entry, looked up): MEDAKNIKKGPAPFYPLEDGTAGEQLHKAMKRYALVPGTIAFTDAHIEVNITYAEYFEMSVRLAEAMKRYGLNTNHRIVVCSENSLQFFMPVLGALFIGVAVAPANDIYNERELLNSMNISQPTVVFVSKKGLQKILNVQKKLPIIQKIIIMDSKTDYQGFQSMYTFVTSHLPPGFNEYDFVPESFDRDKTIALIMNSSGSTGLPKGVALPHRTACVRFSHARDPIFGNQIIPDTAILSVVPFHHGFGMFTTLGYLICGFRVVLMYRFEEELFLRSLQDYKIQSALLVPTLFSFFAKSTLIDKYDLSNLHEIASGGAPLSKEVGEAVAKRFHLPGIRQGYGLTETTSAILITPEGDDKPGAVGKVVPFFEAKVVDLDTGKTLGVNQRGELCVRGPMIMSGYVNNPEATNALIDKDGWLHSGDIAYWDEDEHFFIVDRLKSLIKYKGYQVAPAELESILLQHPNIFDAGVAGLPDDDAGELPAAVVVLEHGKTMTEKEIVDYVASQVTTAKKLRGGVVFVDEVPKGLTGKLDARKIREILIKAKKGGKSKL
#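 Purified P. pyralis luciferase (10nM final) with 10uM D-luciferin and 10uM ATP (Km levels) in 50mM Tris acetate pH 7.5, 10mM Mg acetate, 0.01% Tween-20, 0.05% BSA; qHTS 6-point titration, ~60 µM downward; luminescence read.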
# Rab9 prom act: activates the Rab9 promoter; actives 2.8% (n = 320,000); Huh7 Rab9 promoter-luciferase reporter, luminescence, 24 h; Potency, µM (series often up to 9.22 µM), inactives show at the highest dose activation, negative = inhibition, most hits filed as activators; further: % of control where 0% means no effect; nearly all actives have a fitted effect of over 60% in size
#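 Stable Rab9-luc Huh7, 1500 cells/well, 2 h settle; cmpd in DMSO, 24 h, 37 °C/5% CO2; luciferase reagent 10 min RT; luminescence.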
# SMN2 splice up: enhancers of SMN2 splice variant expression; AID 1458; actives 2.8% (n = 210,000); Potency, µM (titrated, usually from 46.1 µM), inactives show top-dose activity change, positive = activation, actives largely listed as activators; HEK293 SMN2-luciferase splicing reporter, luminescence, 30-36 h; further: % of control where 0% means no effect; nearly all actives have a fitted effect of over 55% in size
#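 HEK293 cells carry an SMN2 […]–luciferase reporter in which exon 7 inclusion puts luciferase in frame. Cells were plated 10-12 h before compound addition, then incubated 30-36 h at 37C. ONE-Glo luminescence was read; sodium butyrate at 4.5 mM final served as control.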
# NPC1 prom act: activators of NPC1 promoter | Huh7 NPC1 promoter luciferase reporter, 24 h | Potency, µM (series often up to 9.22 µM), for inactives: at the highest dose activation, actives largely listed as activators | actives 2.4% (n = 320,000) | AID 485313; further: % of control where 0% means no effect; nearly all actives have a fitted effect of over 60% in size
#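 Stable NPC1-promoter luciferase Huh7 line; cpd (DMSO) 24 h, 37 °C, 5% CO2; Amplite luciferase reagent 10 min RT; luminescence readout. qHTS format.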
# ELG1 genotox: genotoxicity induction in ELG1-luciferase HEK293T cells. Potency, µM (series often up to 46 µM), for inactives: top-dose activity change, positive = activation, hits mostly activators. actives 1.3% (n = 330,000). HEK293T ELG1-luciferase reporter, luminescence, 16 h; further: % of control where 0% means no effect; nearly all actives have a fitted effect of over 60% in size
#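 After overnight (16 hr) compound treatment at 37 °C, ELG1-luciferase HEK293T cells were lysed with ONE-Glo; luminescence quantified 30 min later at room temperature.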
# Active calls of the source: *; ? = inconclusive; · = no result shown; [ ] = remark or other dose. The call rests on the fitted dose curve; in most records, active means well fitted curve in the direction sought with a large enough effect; inconclusive means small, poorly fitted or top-dose-only effect, or another doubt; inactive means no such curve, though single readings can be large; an effect the other way counts as inactive or inconclusive. Potency means the concentration at half of the fitted maximal effect.
SMILES,FLuc modulator,Rab9 prom act,SMN2 splice up,NPC1 prom act,ELG1 genotox
Cc1ccc(C(=O)NC(=S)Nc2cccnc2Cl)cc1,12µM*,2.8µM*,·,2.5µM*,?
COc1cccc(N2CC(NC(=O)Cc3cccs3)CC2=O)c1 (stereo not given),2%,·,·,·,·
CC(C)(C)c1ccc(OCCC(=O)OCC(=O)NC2CCS(=O)(=O)C2)cc1 (stereo not given),?,-6%,·,-4%,0%
CNC(=O)/C(C#N)=C/c1cccc(Oc2ccccc2)c1,8.5µM*,-3%,·,-4%,?
CC1CCCN(c2ncnc3c2cnn3-c2ccc(F)cc2)C1 (stereo not given),0.17µM*,·,·,·,·
COc1ccc(/C=C2\SC(=O)N(CC(=O)NC3C=CS(=O)(=O)C3)C2=O)cc1 (stereo not given),-2%,9%,·,1%,4%
CC(C)c1cc(=O)[nH]c(N2CCN(Cc3ccc4c(c3)OCO4)CC2)n1,6%,-1%,·,-1%,0%
COc1ccc(C(=O)Nc2cc(C(=O)O)cc(C(=O)O)c2)cc1Cl,-1%,-9%,3%,-6%,-4%
C#CCOCCOCCOCCNc1nc(N2CCN(C(=O)[C@H](CCCN=C(N)N)n3cc(C(N)[C@H](C)CC)nn3)CC2)nc(N2CCN(C(=O)[C@H](CC(N)=O)n3cc(C(N)[C@@H](C)CC)nn3)CC2)n1 (stereo not given in full),·,·,·,·,7%
COc1ccc(NC(=O)c2cc(-c3ccc(OC)c(OC)c3)nc3ccccc23)c(OC)c1,7.6µM*,18%,·,14%,0%
COc1ccc(NC(=O)Nc2ccc(Br)cn2)cc1OC,?,3%,-2%,1%,14%
CC(=O)c1cccc(N=Nc2c(-c3ccccc3)[nH]n(-c3ccccc3)c2=O)c1,?,-7%,-16%,-7%,-8%
O=C(O)c1ccc(COc2ccc3ccccc3c2)o1,19µM*,?,·,?,?
NNC(=O)c1cc2c(N3CCC(Cc4ccccc4)CC3)ncnc2s1,-10%,0%,-46%,-3%,-6%
CC1CCCCN1CCCNC(=O)c1sc2ncccc2c1-n1cccc1 (stereo not given),-2%,·,·,·,·
Clc1ccc(-n2ncc3c(NCc4ccco4)ncnc32)cc1,6µM*,2.5µM*,-19%,?,-7%
Cc1oc(C(=O)O)cc1COc1ccc2c3c(c(=O)oc2c1C)CCCC3,-4%,11%,5%,9%,2%
COc1cccc(-c2noc(COc3ccccc3Cl)n2)c1,11µM*,·,?,·,·
Cc1ccc(C(=O)Nc2nc3c(s2)CCCC3)o1,1.7µM*,1µM*,14µM*,3.2µM*,1.2µM*
Cc1ccc(Nc2c(-c3ccc(N(C)C)cc3)nc3ccccn23)cc1,7.6µM*,·,15%,·,·
O=C(CCN1C(=O)C2CC=CCC2C1=O)Nc1nccs1 (stereo not given),2%,0%,·,-1%,0%
O=C(Nc1ccc(C2SCCS2)cc1)c1ccccc1,0.85µM*,1.4µM*,·,1.1µM*,?
Cc1ccc(-c2ccc(OCC(=O)N3CCOCC3)cc2)cc1,19µM*,18%,-2%,16%,?
Cc1ccc2oc(Nc3nc(C)c(C)c(C)n3)nc2c1,11µM*,2.5µM*,·,1.6µM*,?
O=C(/C=C/Nc1ccccc1F)c1ccc(Br)cc1,0.48µM*,0.79µM*,5µM*,0.56µM*,1µM*
SMILES,FLuc modulator,Rab9 prom act,SMN2 splice up,NPC1 prom act,ELG1 genotox
CCC1CCC(C(=O)NC(C(=O)Nc2ccc3c(c2)OCCO3)C(C)C)CC1 (stereo not given),?,23%,11%,15%,16µM*
Cc1c(C)n(CCO)c2ncnc(Nc3ccc(F)cc3)c12,19µM*,?,·,25%,?
CCc1ccc(CC2S/C(=C(\C#N)C(C)=O)NC2=O)cc1 (stereo not given),?,-9%,11µM*,3%,-7%
COc1ccccc1NC(=O)Cn1c(SCC(=O)N(C)c2ccccc2)nc2ccccc21,-7%,·,·,·,·
O=C(Nc1cccc(S(=O)(=O)N2CCCCC2)c1)c1ccc(N2CCCC2=O)cc1,?,-3%,·,1%,2%
O=C(Cc1c2ccccc2nc2ccccc12)c1ccccc1,1%,-3%,-14%,-1%,1%
CC(=O)c1ccc(NC(=O)c2noc3c2CCC3)cc1,12µM*,?,?,0.79µM*,-9%
COc1ccc(/C=C/C(=O)NC(=S)Nc2ccccn2)cc1,?,0.89µM*,·,1.3µM*,?
COc1cc(/C=C2\SC(=S)N(NC(=O)c3ccc(O)cc3)C2=O)ccc1O,3µM*,3%,·,3%,10%
Cc1c(C(=O)NC2=NCCS2)cccc1[N+](=O)[O-],0%,2%,·,-1%,0%
CCCCCCCCCCCCCCCCCCOCC(O)CO (stereo not given),·,·,-4%,·,·
Cc1ccc(-n2ncc3c(NNC(=O)c4ccccc4C)ncnc32)cc1,-12%,·,·,·,·
O=C(C1CCCN(S(=O)(=O)c2ccc(F)cc2)C1)N1CCCCC1 (stereo not given),-1%,0%,·,-21%,-4%
O=C(Nc1nc2c(s1)CCCC2)c1cccnc1,12µM*,?,·,2.5µM*,2.1µM*
O=C1CCC(=O)N1c1ccc(CSc2nc3ccccc3[nH]2)cc1,?,22%,-9%,13%,?
CC(N)(C(=O)O)c1ccc(S(=O)(=O)O)cc1 (stereo not given),·,·,16%,·,·
COc1cc2ccccc2cc1C(=O)Nc1ccc2oc(-c3cccc(Cl)c3Cl)nc2c1,-2%,·,29%,·,·
COC(CNC(=O)c1coc2nc3ccccc3nc12)OC,11µM*,0%,·,2%,1%
O=C(NCCCCc1ccccc1)c1ccccc1F,?,17%,·,25%,5%
Cc1ccccc1OCc1nc(-c2ccc(NC(=O)c3ccc4c(c3)OCO4)cc2)no1,?,4%,-8%,19%,9%
COCCn1c(C)cc(C(=O)COC(=O)c2c(C)nn(Cc3ccccc3)c2C)c1C,?,-18%,·,-5%,-5%
O=C(O)/C=C/c1cccc(NC(=O)c2ccccc2)c1,?,14%,·,1%,0%
COc1ccc(Cl)cc1/C=C/c1ccc2cccc(O)c2n1,17µM*,3.5µM*,·,4µM*,?
CN(C)/C=C1\Oc2ccc3ccccc3c2C1=O,17µM*,?,18µM*,3.2µM*,14%
COc1ccc(-c2nnc(N(C)C(=O)C3CCCO3)s2)cc1 (stereo not given),13µM*,2µM*,11µM*,2.5µM*,?
Cc1nn(CCOc2ccccc2)c(=O)n1-c1c(F)cccc1F,24µM*,4µM*,13µM*,2.8µM*,?
O=C(CNC(=O)c1ccccc1F)c1ccccc1,3.4µM*,0.45µM*,·,0.45µM*,4.1µM*
